ELG1 genotox – inducers of genotoxicity in HEK293T ELG1-luciferase cells | Potency, µM (series often up to 46 µM), inactives show at the top dose activity change, positive = activation, usual class: activators | HEK293T ELG1-luciferase reporter, luminescence, 16 h | 1.3% of 330,000 active; note: % of control where 0% means no effect; nearly all actives have a fitted effect of over 60% in size
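After overnight (16 hr) compound treatment at 37 °C, ELG1-luciferase HEK293T cells were lysed with ONE-Glo; luminescence quantified 30 min later at room temperature.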
KinaseGlo FLuc – counter-screen: inhibitors of Kinase-Glo firefly luciferase; Kinase-Glo luciferase, ATP luminescence, 8 min; 0.28% of 200,000 active; Potency, µM (doses to about 38.3 µM), for inactives: at the highest dose activity change, negative = inhibition, most hits filed as inhibitors; Q27757; AID 1379; note: % is set by controls: 0 for no effect and ±100 for the full control effect; nearly all actives have a fitted effect of over 60% in size
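Recombinant Kinase-Glo luciferase, 10 uM ATP (linear range), luciferin; imidazole pH 7.2 / KCl / MgCl2 / Tween / BSA buffer; 8 min RT; luminescence.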
Rab9 promoter act – Rab9 promoter activation; Huh7 Rab9 promoter-luciferase reporter, luminescence, 24 h; 2.8% of 320,000 active; Potency, µM (top dose mostly 9.22 µM), for inactives: top-dose activation, negative = inhibition, actives largely listed as activators; AID 485297; note: % of control where 0% means no effect; nearly all actives have a fitted effect of over 60% in size
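Cell-based reporter: Huh7 stable for Rab9 promoter-driven luciferase, plated in reduced-serum medium with 10% FBS at 1500 cells/well, compound-treated 24 h at 37 °C, luminescence read after 10 min reagent.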
NPC1 promoter act – NPC1 promoter activation | AID 485313 | Huh7 NPC1 promoter luciferase reporter, 24 h | 2.4% of 320,000 active | Potency, µM (series often up to 9.22 µM), for inactives: top-dose activation, most hits filed as activators; note: % of control where 0% means no effect; nearly all actives have a fitted effect of over 60% in size
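Luminescence from an NPC1 promoter-driven luciferase reporter in stably transfected Huh7 cells was measured after 24 h compound treatment at 37 °C, followed by 10 min ambient incubation with luciferase detection reagent.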
SMN2 splice enh – increases expression of the SMN2 splice variant. Potency, µM (titrated, usually from 46.1 µM), for inactives: at the top dose activity change, positive = activation, most hits filed as activators. 2.8% of 210,000 active. HEK293 SMN2-luciferase splicing reporter, luminescence, 30-36 h; note: % of control where 0% means no effect; nearly all actives have a fitted effect of over 55% in size
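qHTS luciferase splicing reporter: luminescence rises when SMN2 exon 7 is included in transfected HEK293 cells. Compound exposure lasted 30-36 h at 37C, with 4.5 mM final sodium butyrate as control, followed by a ONE-Glo read.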
FLuc counter – firefly luciferase modulation, counter-screen for miR-21 project; P08659; purified FLuc, Km substrates, luminescence inhibition; Potency, µM (series often up to 57.5 µM), for inactives: top-dose activity change, negative = inhibition, most hits filed as inhibitors; 6.9% of 360,000 active;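 note: plate controls were vehicle for no effect and reference inhibitor for full effect; nearly all actives have a fitted effect of over 55% in size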
Target sequence (P08659 whole entry, looked up): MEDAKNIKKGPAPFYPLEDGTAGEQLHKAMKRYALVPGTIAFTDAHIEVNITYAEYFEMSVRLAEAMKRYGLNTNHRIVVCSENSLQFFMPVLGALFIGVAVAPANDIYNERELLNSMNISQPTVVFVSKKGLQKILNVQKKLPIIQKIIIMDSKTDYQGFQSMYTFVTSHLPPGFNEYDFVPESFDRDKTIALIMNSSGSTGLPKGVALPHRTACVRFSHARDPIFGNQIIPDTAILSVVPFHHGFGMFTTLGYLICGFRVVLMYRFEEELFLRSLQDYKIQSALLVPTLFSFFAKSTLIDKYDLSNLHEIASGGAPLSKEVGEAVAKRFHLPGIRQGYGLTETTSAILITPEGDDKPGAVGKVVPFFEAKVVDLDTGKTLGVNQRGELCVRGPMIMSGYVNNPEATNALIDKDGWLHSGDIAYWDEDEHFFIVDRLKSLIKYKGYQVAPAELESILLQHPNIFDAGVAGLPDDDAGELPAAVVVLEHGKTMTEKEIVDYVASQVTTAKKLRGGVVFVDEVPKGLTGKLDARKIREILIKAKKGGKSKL
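Purified P. pyralis luciferase, 10 nM final, with Km-level 10 uM D-luciferin and 10 uM ATP in 50 mM Tris acetate pH 7.5, 10 mM Mg acetate, 0.01% Tween-20, 0.05% BSA; 6-point qHTS titration about 60 µM downward; luminescence read.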
* marks the source's active call; other numbers are inactive results; ? = inconclusive; · = no result shown; [ ] = remark or other dose. Rows were chosen to be rich in hits. Some 7.3% of all compounds tested hit in one or more screens of this group. Calls come from the whole dose curve; as a rule, active = well fitted curve in the direction sought with a large enough effect; inconclusive = small, poorly fitted or top-dose-only effect, or another doubt; inactive = no such curve, though single readings can be large; an effect the other way counts as inactive or inconclusive. Potency is the fitted concentration of half-maximal effect.

SMILES	ELG1 genotox	KinaseGlo FLuc	Rab9 promoter act	NPC1 promoter act	SMN2 splice enh	FLuc counter
Nc1cccc(C2=Nc3cccc4cccc(c34)N2)c1	-1%	-24%	7%	0%	-16%[1.84 µM]	?
Cc1cc(C(=O)CSc2nc3ccccc3[nH]2)c(C)n1CC1CCCO1 (configuration not stated)	-10%	0%	?	?	-53%	0.54µM*
CCOC(=O)c1oc2ccccc2c1NC(=O)CN1CCN(C)CC1	3%	11%	-10%	0%	-2%	10%
Cc1ccc2nc(-c3cccc(Br)c3)cc(C(=O)NC3=NCCS3)c2c1	-9%	3%	0%	-1%	9%	5.4µM*
CCc1ccccc1NC(=O)CN1C(=O)CCSc2ccc(S(=O)(=O)N3CCCC3)cc21	·	·	·	·	·	-5%
Cc1nc2cc(NC(=O)C3COc4ccccc4O3)ccc2s1 (configuration not stated)	?	-8%	?	?	·	12µM*
Cc1cc(C(=O)N/N=C/c2cccnc2)n[nH]1	2%	·	11%	0%	·	-5%
COc1cc(OC)c(NC(=O)N2CCc3c([nH]c4ccccc34)C2c2ccccc2F)cc1Cl (configuration not stated)	·	·	·	·	·	-1%
CCn1nnc(NC(=O)c2ccc(-c3ccc(Cl)cc3)o2)n1	?	-2%	20%	19%	26%	17µM*
CCOC(=O)c1nnc2c(-c3ccc(Cl)cc3)c(C)nn2c1N	·	·	·	·	0%	0%
CC(Sc1ccccn1)C(=O)Nc1ccc2c(c1)OCO2 (configuration not stated)	11%	·	13%	9%	·	?
O=C(NNC(=O)c1ccccc1O)c1ccco1	?	-3%	?	?	?	19µM*
C/C(=N\NC(=O)c1ccc2c(c1)OCCO2)c1ccccc1	0.33µM*	·	3%	?	·	0.38µM*
C=CCn1c(C)csc1=Nc1ccc(C(C)=O)cc1	?	2%	?	?	-17%	19µM*
CC(C)(C)C(=O)CSc1nc2ncc(Br)cc2[nH]1	0%	·	0%	3%	·	19µM*
CC1=C(C(=O)N2CCCCC2)C(c2cccc(Cl)c2)n2c(nc3ccccc32)N1 (configuration not stated)	·	·	·	·	-5%	-1%
CCCn1c(=O)n(-c2ccccc2Cl)c(=O)c2sc3ccccc3c21	·	·	·	·	-14%	-4%
Cc1[nH]c2ccccc2c1/C=N/NC(=O)c1cccs1	?	3%	-1%	6%	?	27µM*
O=C(Nc1ccc(Nc2ccccc2)cc1)c1cccc(F)c1	?	·	4.5µM*	?	·	13µM*
COc1cc(/C=C(\C#N)C(=O)Nc2ccc3c(c2)OCCO3)ccc1O	5%	·	12%	-5%	·	0.27µM*
O=C1c2ccccc2[C@@H]([C@@H]2c3ccccc3C(=O)c3cc(Br)ccc32)c2ccc(Br)cc21	·	-7%[7.66 µM]	·	·	0%[9.22 µM]	·
Cc1ccccc1-c1ccc(C(=O)Nc2cccc(F)c2)o1	?	-4%	15%	6%	13%	9.5µM*
CCOC(=O)c1c(NC(=O)c2c(C)noc2C)sc2c1CCCCC2	-2%	0%	-4%	0%	0%	-1%
Cc1cccc(N2CCN(C(=O)Cc3c(C(=O)O)c(C)cn3C)CC2C)c1 (configuration not stated)	·	·	·	·	·	-12%
O=C(c1ccc(-c2ccccc2Cl)o1)N1CCC1	?	·	?	?	·	17µM*
SMILES	ELG1 genotox	KinaseGlo FLuc	Rab9 promoter act	NPC1 promoter act	SMN2 splice enh	FLuc counter
CCCc1cc2c(=O)c(-c3ccc4c(c3)OCCO4)c(C)oc2cc1OS(C)(=O)=O	-9%	6%	2%	-1%	-74%	-7%
COc1cc(OC)cc(-c2nc3cc(C)ccc3o2)c1	16µM*	?	27%	8%	7.1µM*	11µM*
Cc1ccccc1N=Nc1c(C)[nH]n(C(N)=S)c1=O	0%	3%	1%	10%	-3%	?
c1ccc(-c2csc(N3CCN(c4ccccn4)CC3)n2)cc1	-14%	1%	?	?	-28%	11µM*
O=C(NCCCc1ccccc1)c1cnc2n(c1=O)CCS2	21%	2%	?	?	18µM*	?
CN1CCCN(C(=O)c2ccccc2Cl)CC1	-2%	·	4%	-3%	·	-2%
CCCC(=O)Nc1cccc(-c2nc3ccccc3o2)c1	-1%	1%	10%	5%	34%	?
CCc1cc(C=NC2CCCCC2)c(O)s1	13%	-4%	3.5µM*	?	18%	?
CC(=O)OC1CC(C)N(C(=O)c2ccccc2)c2ccc(C)cc21 (configuration not stated)	21µM*	-4%	1%	4%	?	-1%
Cc1cc(NC(=O)c2cccc(F)c2)ncc1NC(=O)c1ccco1	3.7µM*	?	2µM*	1.3µM*	14µM*	11µM*
O=C(Cn1nnc2ccccc21)NCc1ccccc1	7.3µM*	-5%	3.2µM*	2.2µM*	11µM*	13µM*
CC(C)C(=O)Nc1ccc(NC(=O)c2cccc(F)c2)cn1	?	-5%	2.8µM*	27%	10%	?
CC(C)(C)C(=O)OCc1cc(=O)n2nc(C3CC3)sc2n1	·	·	·	·	·	-8%
COC(=O)/C(C#N)=C/c1c[nH]c2ccccc12	?	-2%	23%	23%	2%	?
Cc1nn(CCCC(=O)Nc2cccc(F)c2)c(=O)c2c1sc1ccccc12	·	·	·	·	·	15µM*
Cc1ccc(Nc2nc(Cl)c(C=O)s2)cc1Cl	-2%	-10%	0%	-7%	4%	21µM*
C[C@H]1Cc2c(-c3ccccc3)nc3c(c2CO1)CN(S(=O)(=O)c1ccc2c(c1)OCCN2C)CC3	·	-7%[7.66 µM]	·	·	-4%[9.22 µM]	·
CCOc1ccc(-n2cc(-c3ccccc3)c3c(N4CCC(C)CC4)ncnc32)cc1	·	·	·	·	·	-9%
O=[N+]([O-])c1ccc2[nH]nc(-c3ccccc3)c2c1	-2%	0%	1%	-2%	-6%	-1%
N#Cc1c(NC(=S)NC(=O)c2ccccc2)sc2c1CCC2	?	2%	?	19%	-17%	-17%
Cc1cccc(Cc2cnc(NC(=O)c3ccc(C)o3)s2)c1	5.8µM*	0%	?	?	-2%	9.5µM*
Cc1csc(NC(=O)c2cc(C)on2)n1	?	·	2.2µM*	2.2µM*	·	11µM*
Cc1cc(C(=O)COc2ccccc2C(N)=O)c(C)n1C	1%	-1%	12%	12%	-5%	?
COc1ccc(C)cc1NC(=O)c1ccc2c(Cl)c3c(nc2c1)CCC3	·	·	·	·	-10%	1.7µM*
Cc1ccc(C)c(C(=N)c2ccccc2Cc2ccccc2)c1	·	-5%[7.66 µM]	·	·	-16%[9.22 µM]	·
CCC(=C(CC)c1ccc(O)cc1)c1ccc(O)cc1	·	-2%[17.1 µM]	·	·	-24%[20.6 µM]	·
Cc1ccc(-c2noc(CN(C(=O)COc3cc(C)cc(C)c3C)C(C)C)n2)cc1	·	·	·	·	-19%	-4%

Bioassay records as filed in PubChem.
